# From PubChem BioAssay (Tox21)
# Inconclusive results are not listed. A call without a number means that no potency is given here. Calls of active or inactive are those of the source. Unless noted, calls follow the shape of the dose curve; as a rule, active = well fitted curve in the direction sought with a large enough effect in the repeat runs; inconclusive = weak or mixed curves; inactive = no such curve, though single readings can be large; an effect the other way counts as inactive or inconclusive.
# Experiments:
# [1] = qHTS assay to identify small molecule agonists of the RXR signaling pathway - cell viability counter screen (AID 1159529); also: nearly all actives have a fitted effect of over 50% in size; also: potency is read from the fitted curve at half-maximal effect
# Method in brief: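 Tox21 10K compounds were tested for cytotoxicity against GeneBLAzer RXR-alpha HEK 293T cells grown in 2% charcoal-stripped FBS. Exposure lasted 16 hr at 37 C, 5% CO2; viability read by CellTiter-Glo luminescence.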
# [2] = qHTS assay to identify small molecule antagonists of the retinoid acid receptor (RAR) signaling pathway - cell viability counter screen (AID 1159551); also: nearly all actives have a fitted effect of over 35% in size; also: potency is read from the fitted curve at half-maximal effect
# Method in brief: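 Retinol-stimulated (1 uM final) C3RL4 cells, compound 6 h, 37 C; readout CellTiter-Glo luminescence (ATP) after 30 min RT incubation.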
# [3] = target: Nuclear receptor subfamily 1 group I member 3 (Homo sapiens) (UniProt Q14994); assay: qHTS assay to identify small molecule agonists of the constitutive androstane receptor (CAR) signaling pathway (AID 1224839); also: nearly all actives have a fitted effect of over 15% in size; also: potency is read from the fitted curve at half-maximal effect
# Sequence of Nuclear receptor subfamily 1 group I member 3 (Homo sapiens) (Q14994 whole entry, looked up): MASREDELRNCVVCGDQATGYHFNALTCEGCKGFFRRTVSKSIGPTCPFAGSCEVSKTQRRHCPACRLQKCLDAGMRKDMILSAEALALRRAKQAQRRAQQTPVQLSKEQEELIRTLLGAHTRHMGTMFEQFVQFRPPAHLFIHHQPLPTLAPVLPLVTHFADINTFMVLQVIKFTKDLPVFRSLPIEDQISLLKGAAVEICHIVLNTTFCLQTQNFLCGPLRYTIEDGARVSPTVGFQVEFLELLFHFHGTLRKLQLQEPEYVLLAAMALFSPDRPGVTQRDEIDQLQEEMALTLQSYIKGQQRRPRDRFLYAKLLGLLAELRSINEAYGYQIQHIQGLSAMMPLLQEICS
# Method in brief: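 Stable hCAR/CYP2B6-2.2kb HepG2 line in DMEM with 10% FBS; compounds (15 concentrations) and 0.75 uM PK11195 final, 24 h at 37 C/5% CO2, then ONE-Glo luminescence after 30 min.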
# [4] = qHTS assay to identify small molecule agonists of the hypoxia (HIF-1) signaling pathway - cell viability counter screen (AID 1224844; calls by dose curve; also: nearly all actives have a fitted effect of over 50% in size; also: potency is read from the fitted curve at half-maximal effect)
# Method in brief: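 Cells (HRE-bla ME-180, 2,000 per well) sat 5 hrs at 37C, got compound for 17 hrs, were read for CCF4-AM FRET, and were finally lysed with CellTiter-Glo for a 30 min room-temperature luminescence read.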
# [5] = qHTS RealTime-Glo MT Cell Viability Assay in HepG2 cells - 8 hour (AID 1224873); also: nearly all actives have a fitted effect of over 55% in size
# Method in brief: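 Real-time viability: cells seeded at 600 per well together with NanoLuc and cell-permeant prosubstrate, compounds added after 5 h incubation. Luminescence tracked at 0, 8, 16, 24, 32 and 40 h of exposure.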
# [6] = qHTS assay to identify small molecule agonists of the androgen receptor (AR) signaling pathway in the presence of an antagonist - cell viability counter screen (AID 1259379); also: nearly all actives have a fitted effect of over 25% in size; also: potency is read from the fitted curve at half-maximal effect
# Method in brief: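 Seed MDA-kb2 at 3,000 cells/well; incubate 5 hr, 37C, 0% CO2. Add nilutamide to 3.0uM final, then pin compounds at 15 concentrations. Incubate 16 hr. Add CellTiter-Fluor at 15 hr, read fluorescence after 1 hr.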
# [7] = qHTS assay to identify small molecule antagonists of the estrogen receptor beta (ER-beta) signaling pathway - cell viability counter screen (AID 1259382); also: nearly all actives have a fitted effect of over 55% in size; also: potency is read from the fitted curve at half-maximal effect
# Method in brief: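 In this multiplexed counter screen, cells were seeded at 2,000 per well in medium with 2% charcoal-stripped FBS and incubated 6 hr before compound and 1nM final E2 were added. Sixteen hours later, ATP-based luminescence reported viability.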
# [8] = target: Progesterone receptor (Homo sapiens) (UniProt P06401); assay: qHTS assay to identify small molecule agonists of the progesterone receptor (PR) signaling pathway (AID 1346784; calls by dose curve; also: nearly all actives have a fitted effect of over 30% in size)
# Sequence of Progesterone receptor (Homo sapiens) (P06401 whole entry, looked up): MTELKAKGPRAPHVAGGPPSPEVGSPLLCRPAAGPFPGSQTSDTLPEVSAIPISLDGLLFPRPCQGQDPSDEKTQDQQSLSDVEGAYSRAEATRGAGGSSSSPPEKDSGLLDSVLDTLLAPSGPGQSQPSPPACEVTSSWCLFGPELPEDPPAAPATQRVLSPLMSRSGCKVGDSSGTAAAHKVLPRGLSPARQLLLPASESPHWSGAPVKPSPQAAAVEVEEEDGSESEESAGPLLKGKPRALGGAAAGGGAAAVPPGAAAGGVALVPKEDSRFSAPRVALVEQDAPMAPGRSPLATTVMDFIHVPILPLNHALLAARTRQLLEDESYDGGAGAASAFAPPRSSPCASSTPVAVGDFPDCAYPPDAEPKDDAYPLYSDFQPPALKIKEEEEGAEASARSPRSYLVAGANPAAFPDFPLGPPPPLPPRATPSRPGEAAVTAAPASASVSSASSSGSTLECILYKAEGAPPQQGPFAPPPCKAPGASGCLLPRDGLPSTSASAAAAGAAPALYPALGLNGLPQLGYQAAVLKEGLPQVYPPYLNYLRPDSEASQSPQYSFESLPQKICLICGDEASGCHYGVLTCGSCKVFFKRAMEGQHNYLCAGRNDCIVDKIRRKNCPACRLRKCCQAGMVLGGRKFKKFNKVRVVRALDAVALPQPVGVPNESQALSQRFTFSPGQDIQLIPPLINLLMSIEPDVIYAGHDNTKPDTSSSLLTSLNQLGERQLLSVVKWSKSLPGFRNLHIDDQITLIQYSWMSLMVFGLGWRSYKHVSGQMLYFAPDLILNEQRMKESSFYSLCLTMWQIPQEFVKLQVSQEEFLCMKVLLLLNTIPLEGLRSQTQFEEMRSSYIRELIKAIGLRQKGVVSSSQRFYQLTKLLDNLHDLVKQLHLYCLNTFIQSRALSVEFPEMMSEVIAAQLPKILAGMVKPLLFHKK
# Method in brief: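 The screen uses PR-UAS-bla HEK 293T cells in charcoal-stripped serum (2%). Compounds are applied for 16 hr at 37C after a 6 hr pre-incubation, and reporter activity is detected with a FRET beta-lactamase substrate after 2 hr at room temperature.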
# [9] = qHTS assay to identify small molecule antagonists of the progesterone receptor (PR) signaling pathway - cell viability counter screen (AID 1346798); also: nearly all actives have a fitted effect of over 50% in size; also: potency is read from the fitted curve at half-maximal effect
# Method in brief: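 Viability was determined by ATP-based luminescence (CellTiter-Glo) in PR-UAS-bla HEK293T cells cultured in 2% charcoal-stripped serum and incubated 16 hr with compounds under R5020 stimulation.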
# [10] = target: Thyrotropin-releasing hormone receptor (Homo sapiens) (UniProt P34981); assay: qHTS assay to identify small molecule agonists of the thyrotropin-releasing hormone receptor (TRHR) signaling pathway (AID 1346891; calls by dose curve;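 also: HEK293 cells expressing TRHR with calcium dye readout; series mostly up to about 58 µM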)
# Sequence of Thyrotropin-releasing hormone receptor (Homo sapiens) (P34981 whole entry, looked up): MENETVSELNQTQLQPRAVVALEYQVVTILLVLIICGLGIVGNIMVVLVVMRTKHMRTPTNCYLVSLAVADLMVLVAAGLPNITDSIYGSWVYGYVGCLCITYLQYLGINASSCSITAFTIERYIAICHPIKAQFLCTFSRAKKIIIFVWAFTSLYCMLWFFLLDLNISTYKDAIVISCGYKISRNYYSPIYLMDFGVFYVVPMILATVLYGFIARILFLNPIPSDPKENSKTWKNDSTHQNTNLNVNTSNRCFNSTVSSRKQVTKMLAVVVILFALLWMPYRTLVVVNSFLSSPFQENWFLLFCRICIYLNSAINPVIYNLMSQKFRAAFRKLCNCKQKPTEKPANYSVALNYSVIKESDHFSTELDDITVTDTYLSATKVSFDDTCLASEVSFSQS
# Method in brief: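 Kinetic fluorescence (3 min, 1 s intervals) reported intracellular calcium after compound transfer onto TRHR-Hek293 cells pre-loaded with dye for 2 h at 37 °C.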
# [11] = Caspase-3/7 induction in HepG2 cells by small molecules, qHTS cell viability counter screen (AID 1346981); also: nearly all actives have a fitted effect of over 30% in size; also: potency is read from the fitted curve at half-maximal effect
# Method in brief: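 Viability determined by CellTiter-Fluor fluorescence in HepG2 wells also used for the luminescent Caspase-Glo 3/7 read. Compounds were present for 16 hr at 37 C, 5% CO2 before reagent addition.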
# [12] = target: Cytochrome P450 2D6 (Homo sapiens) (UniProt P10635); assay: Cytochrome P450 Family 2 Subfamily D Member 6 (CYP2D6) small molecule antagonists: luciferase reporter qHTS assay (AID 1671196); also: nearly all actives have a fitted effect of over 50% in size; also: potency is read from the fitted curve at half-maximal effect
# Sequence of Cytochrome P450 2D6 (Homo sapiens) (P10635 whole entry, looked up): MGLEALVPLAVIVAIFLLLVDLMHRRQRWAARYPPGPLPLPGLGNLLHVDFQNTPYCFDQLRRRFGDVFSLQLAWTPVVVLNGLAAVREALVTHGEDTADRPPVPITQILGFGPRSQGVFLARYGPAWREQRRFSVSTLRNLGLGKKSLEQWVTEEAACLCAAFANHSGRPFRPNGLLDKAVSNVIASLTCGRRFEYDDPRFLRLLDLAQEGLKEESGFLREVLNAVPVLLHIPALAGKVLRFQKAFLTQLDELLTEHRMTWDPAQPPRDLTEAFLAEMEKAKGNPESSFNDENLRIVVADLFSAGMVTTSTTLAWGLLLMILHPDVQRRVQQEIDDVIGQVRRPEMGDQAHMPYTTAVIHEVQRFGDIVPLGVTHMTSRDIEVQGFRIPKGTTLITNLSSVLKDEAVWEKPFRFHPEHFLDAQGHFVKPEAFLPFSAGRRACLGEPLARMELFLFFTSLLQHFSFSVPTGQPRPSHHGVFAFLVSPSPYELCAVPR
# Method in brief: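 Each well received CYP2D6 with its proluciferin substrate and chemical, sat 10 min, then got NADPH regeneration solution for 1 h at room temperature. Luminescence in RLU served as the activity measure.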
# [13] = target: Cytochrome P450 3A4 (Homo sapiens) (UniProt P08684); assay: Cytochrome P450 Family 3 Subfamily A Member 4 (CYP3A4) small molecule antagonists: luciferase reporter qHTS assay (AID 1671201); also: nearly all actives have a fitted effect of over 50% in size; also: potency is read from the fitted curve at half-maximal effect
# Sequence of Cytochrome P450 3A4 (Homo sapiens) (P08684 whole entry, looked up): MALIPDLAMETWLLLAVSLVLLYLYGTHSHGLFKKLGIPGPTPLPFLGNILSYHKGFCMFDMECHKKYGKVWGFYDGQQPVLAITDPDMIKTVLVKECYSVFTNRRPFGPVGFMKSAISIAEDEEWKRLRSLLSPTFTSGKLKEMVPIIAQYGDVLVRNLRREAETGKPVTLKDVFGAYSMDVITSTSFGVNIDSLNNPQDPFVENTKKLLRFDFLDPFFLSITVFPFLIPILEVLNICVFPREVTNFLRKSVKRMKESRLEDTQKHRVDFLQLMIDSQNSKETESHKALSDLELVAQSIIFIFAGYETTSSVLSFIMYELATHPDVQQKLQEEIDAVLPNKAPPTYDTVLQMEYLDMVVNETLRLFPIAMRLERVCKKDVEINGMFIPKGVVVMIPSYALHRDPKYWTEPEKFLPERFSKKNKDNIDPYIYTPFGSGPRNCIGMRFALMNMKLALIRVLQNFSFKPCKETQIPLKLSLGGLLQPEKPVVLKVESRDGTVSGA
# Method in brief: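 Enzyme and proluciferin substrate are mixed with test chemicals for 10 min, then NADPH regeneration system drives turnover for 1 h at room temperature. A detection reagent halts the reaction; luminescence after 20 min gives relative activity.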
# [14] = qHTS RealTime-Glo MT Cell Viability Assay in HEK293 cells - 16 hour (AID 1224872); also: nearly all actives have a fitted effect of over 50% in size; also: potency is read from the fitted curve at half-maximal effect
# Method in brief: (§1)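 HEK293 cells were seeded at 600 cells/well together with NanoLuc luciferase and cell-permeant prosubstrate, preincubated 5 h at 37 C/5% CO2, then given compound in DMSO by pintool. Luminescence from viable-cell prosubstrate reduction was read repeatedly over 40 h.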
# [15] = A CellTox Green Cytotoxicity Assay to monitor cytotoxicity in HEK293 cells - 32 hour (AID 1224881); also: nearly all actives have a fitted effect of over 40% in size
# Method in brief: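 Fluorescence intensity, read at 0, 8, 16, 24, 32 and 40 h of compound treatment, reflected dye binding to DNA of dead HEK293 cells; compounds (23 nL, DMSO) were added 5 h after plating cells with reagent.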
# [16] = qHTS RealTime-Glo MT Cell Viability Assay in HEK293 cells - 24 hour (AID 1224886); also: nearly all actives have a fitted effect of over 50% in size; also: potency is read from the fitted curve at half-maximal effect
# Method in brief: as §1
# [17] = qHTS assay to identify small molecule agonists of the estrogen receptor beta (ER-beta) signaling pathway - cell viability counter screen (AID 1259380); also: nearly all actives have a fitted effect of over 30% in size; also: potency is read from the fitted curve at half-maximal effect
# Method in brief: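 CellTiter-Glo read, 30 min RT, same wells as bla assay; cells ER-beta-UAS-bla HEK293T; 16 hr compound, 37C; medium 2% charcoal-stripped FBS.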
# [18] = Caspase-3/7 induction in CHO-K1 cells by small molecules, qHTS cell viability counter screen (AID 1346979); also: potency is read from the fitted curve at half-maximal effect; nearly all actives have a fitted effect of over 35% in size
# Method in brief: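 Seeding: 1,500 CHO-K1 cells/well. Rest: 5hr, 37C. Treatment: compounds in DMSO, 16hr. Read: CellTiter-Fluor, 1hr, fluorescence.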
# [19] = qHTS assay to identify small molecule agonists of H2AX - cell viability counter screen (AID 1224847; calls by dose curve; also: potency is read from the fitted curve at half-maximal effect; nearly all actives have a fitted effect of over 30% in size)
# Method in brief: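 Viability of CHO-K1 (wild type) cells after 3 hr compound exposure was measured by CellTiter-Glo luminescence.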
# [20] = Human pregnane X receptor (PXR) small molecule agonists, qHTS cell viability counter screen (AID 1346977); also: nearly all actives have a fitted effect of over 50% in size; also: potency is read from the fitted curve at half-maximal effect
# Method in brief: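 HepG2 cells stably carrying the PXR-Luc reporter are cultured with 5% charcoal-stripped FBS and treated with compounds for 24hr. CellTiter-Fluor is added at 23hr and fluorescence is read after 1hr.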
smiles,measurement,setting,value
ClC(Cl)=C(c1ccc(Cl)cc1)c1ccccc1Cl,Potency,[1],24.5 µM (active)
same,Potency,[2],inactive
same,Potency,[3],21.7 µM (active)
same,Potency,[4],inactive
same,Potency,[5],inactive
same,Potency,[6],inactive
same,Potency,[7],inactive
same,outcome,[8],inactive
same,Potency,[9],inactive
same,outcome,[10],inactive
same,Potency,[11],inactive
same,Potency,[12],inactive
same,Potency,[13],inactive
CC(C)(C)c1cc(C(C)(C)C)c(O)c(C(C)(C)C)c1,Potency,[3],8.63 µM (active)
N#Cc1cc([N+](=O)[O-])ccc1N,Potency,[1],inactive
same,Potency,[2],inactive
same,Potency,[4],inactive
same,Potency,[14],inactive
same,Potency,[5],inactive
same,Potency,[15],inactive
same,Potency,[16],inactive
same,Potency,[17],inactive
same,Potency,[7],inactive
same,outcome,[8],inactive
same,Potency,[9],inactive
same,outcome,[10],inactive
same,Potency,[18],61.1 µM (active)
same,Potency,[12],inactive
same,Potency,[13],inactive
CO/C=C(/C(=O)OC)c1ccccc1Oc1cc(Oc2ccccc2C#N)ncn1,Potency,[1],41.5 µM (active)
same,Potency,[2],32.7 µM (active)
same,Potency,[19],0.678 µM (active)
same,Potency,[6],23.1 µM (active)
same,Potency,[17],51.8 µM (active)
same,Potency,[7],54 µM (active)
same,Potency,[9],51.8 µM (active)
same,outcome,[10],inactive
same,Potency,[20],6.52 µM (active)
same,Potency,[18],1.05 µM (active)
same,Potency,[11],24.5 µM (active)
same,Potency,[12],43.1 µM (active)
same,Potency,[13],inactive
O=C(Nc1ccccc1-c1ccc(Cl)cc1)c1cccnc1Cl,Potency,[2],inactive
same,Potency,[5],inactive
same,Potency,[6],inactive
same,Potency,[17],14.5 µM (active)
same,outcome,[8],inactive
same,outcome,[10],inactive
same,Potency,[20],inactive
same,Potency,[11],inactive
same,Potency,[12],30.4 µM (active)
Cc1cc(C)c(C(=O)P(=O)(c2ccccc2)c2ccccc2)c(C)c1,Potency,[1],49 µM (active)
same,Potency,[2],inactive
same,Potency,[3],15.4 µM (active)
same,Potency,[4],43.6 µM (active)
same,Potency,[14],43.6 µM (active)
same,Potency,[16],38.9 µM (active)
same,Potency,[17],61.1 µM (active)
same,Potency,[7],61.1 µM (active)
same,outcome,[10],inactive
same,Potency,[20],61.1 µM (active)
same,Potency,[13],5.03 µM (active)
CC(c1ccccc1)(c1ccc(O)cc1)c1ccc(O)cc1,Potency,[4],54.9 µM (active)
same,Potency,[5],inactive
same,Potency,[17],54.5 µM (active)
same,Potency,[7],61.1 µM (active)
same,outcome,[10],inactive
same,Potency,[18],68.6 µM (active)
same,Potency,[13],25.2 µM (active)
OC(Cc1ccccc1Cl)(Cn1[nH]cnc1=S)C1(Cl)CC1 (centres undefined),Potency,[2],inactive
same,Potency,[3],inactive
same,Potency,[4],inactive
same,Potency,[5],inactive
same,Potency,[15],inactive
same,Potency,[7],inactive
same,Potency,[9],inactive
same,outcome,[10],inactive
same,Potency,[20],inactive
same,Potency,[11],inactive
same,Potency,[13],5.64 µM (active)
c1ccc2c(c1)Sc1ccccc1N2CC1CN2CCC1CC2 (centres undefined),Potency,[1],19 µM (active)
same,Potency,[2],inactive
same,Potency,[3],inactive
same,Potency,[17],23.7 µM (active)
same,Potency,[7],21.1 µM (active)
same,Potency,[9],21.1 µM (active)
same,Potency,[20],26.6 µM (active)
same,Potency,[18],29.8 µM (active)
same,Potency,[11],29.8 µM (active)
